# Pf Dd2 growth: inhibitors of Plasmodium falciparum Dd2 growth; P. falciparum Dd2 growth, SYBR Green, 72 h; active compounds read low; activity change, % at 10 µM; 2.3% of 94,000 active; in the data active means activity change below about -80%; inconclusive means no clear call, values can overlap the other calls
# C diff HTS: inhibitors of Clostridium difficile growth; Clostridium difficile clinical isolate growth, OD600, 24 h; active compounds read low; growth activity, negative = inhibition, % at 16 µg/mL (by protocol); 0.25% of 86,000 active;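 active means mean growth activity at or below -80% and every replicate also at or below -80%; inconclusive means mean at or below -80% but some replicate above -80%; inactive means mean growth activity above -80%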;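 further: 0% = DMSO wells and -100% = levofloxacin 16 µg/mL wells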
# T cruzi growth-1: blocks T. cruzi growth in NIH3T3 culture | inhibition, % at 8.34 µM | T. cruzi beta-gal in NIH3T3, GalScreen luminescence, 90 h | 5.9% of 77,000 active | AID 624255;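 active means mean inhibition above about 93%, with at least 55% of replicates each passing it, limit read from the data, passing the limit was not always enough; inconclusive means only one of those two conditions holds; inactive means neither condition holds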
# T cruzi growth-2: Trypanosoma cruzi proliferation inhibition | inhibition, % at 8.35 µM | T. cruzi beta-gal in NIH3T3, GalScreen luminescence, 90 h | 72% of 5,600 active | shares compounds with T cruzi growth-1;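 active means mean replicate inhibition above about 95% and at least 55% of replicates individually reaching it, limit read from the data; inconclusive means only one of the two criteria is met; inactive means neither criterion is met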
# T cruzi growth-3: inhibitors of T. cruzi proliferation; shares compounds with T cruzi growth-1; T. cruzi beta-gal in NIH3T3, GalScreen luminescence, 90 h; inhibition, % at 2.09 µM; 21% of 5,600 active; AID 651740;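 active means mean inhibition above about 95%, with at least 55% of replicates also reaching it, limit read from the data; inconclusive means meets just one of the two conditions; inactive means meets neither condition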;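 further: plate controls were neutral control median for no effect and positive control median for full effect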
# NIH3T3 tox: cytotoxicity in mouse NIH/3T3 fibroblasts; shares compounds with T cruzi growth-1; NIH/3T3 viability, CellTiter-Glo ATP luminescence, 90 h; cytotoxicity (signal decrease), % at 8.35 µM; 14% of 5,600 active; AID 651742;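 active means mean signal decrease across replicates above about 35% based on untreated-well scatter, with enough replicates individually passing, limit read from the data; inconclusive means no rule stated though some were filed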;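 further: 0% = median of neutral control wells and 100% = median of positive control wells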
# NIH3T3 tox 2: kills mouse NIH/3T3 fibroblasts; shares compounds with T cruzi growth-1; NIH/3T3 viability, CellTiter-Glo ATP luminescence, 90 h; inhibition, % at 24.9 µM; 56% of 5,600 active;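 active means mean loss of cell viability signal at or above a set limit, and enough replicates individually reaching it; inconclusive means meets only the mean limit or only the replicate share; inactive means meets neither condition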;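 further: 0% = median of neutral control wells and 100% = median of positive control wells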
# Starred values were filed as active, the others as inactive; ? = inconclusive; · = no result shown; + = active, no number. A selection: hits, their analogues and other compounds. The true share with any hit is near 6.8%.
SMILES,Pf Dd2 growth,C diff HTS,T cruzi growth-1,T cruzi growth-2,T cruzi growth-3,NIH3T3 tox,NIH3T3 tox 2
COc1ccccc1-c1ccc([C@@H]2[C@H](CO)N3CCCCN(C(=O)CN4CCOCC4)C[C@@H]23)cc1,-1,-8,56,·,·,·,·
COc1ccc(S(=O)(=O)Nc2cccc3c2O[C@H](CN(C)S(=O)(=O)c2ccc(OC)cc2)[C@H](C)CN([C@@H](C)CO)C3=O)cc1,-31,-11,·,·,·,·,·
COc1cccc(C#Cc2ccc([C@H]3[C@@H](C#N)N(C(=O)c4ccccn4)[C@@H]3CO)cc2)c1,-66,-5,90,·,·,·,·
COc1ccc2c3c(n(C)c2c1)[C@@H](CO)N(C(=O)c1cccc(F)c1)CC31CN(CC2CC2)C1,-58,2,·,·,·,·,·
C[C@H](CO)N1C[C@H](C)[C@@H](CN(C)Cc2ccccc2)Oc2cc(C3=CCCC3)ccc2S1(=O)=O,-46,10,93,·,·,·,·
C[C@@H]1CN([C@H](C)CO)C(=O)c2cc(NS(C)(=O)=O)ccc2O[C@@H]1CN(C)C(=O)Nc1ccccc1,9,0,·,·,·,·,·
Cc1ccccc1-c1ccc([C@H]2[C@@H](CO)N3CCCCN(C(=O)CN4CCOCC4)C[C@@H]23)cc1,34,-15,?,83,59,29,29
COc1ccccc1CNC(=O)C[C@@H]1C[C@H]2c3cc(NC(=O)Nc4ccc(C(F)(F)F)cc4)ccc3O[C@H]2[C@H](CO)O1,-53,1,88,·,·,·,·
C[C@@H]1CN([C@H](C)CO)C(=O)c2cc(/C=C/c3ccccc3)cnc2O[C@H]1CN(C)C(=O)c1ccccc1,-27,-3,69,·,·,·,·
COc1ccc2c3c(n(C)c2c1)[C@H](CO)N(S(C)(=O)=O)CC31CCN(C(=O)C2CCC2)CC1,-20,-5,·,·,·,·,·
C[C@H](CO)N1C[C@H](C)[C@H](CN(C)Cc2cccc(C(F)(F)F)c2)Oc2ncc(C#Cc3ccc(F)cc3)cc2C1=O,-33,9,·,·,·,·,·
Cc1ccc(S(=O)(=O)N[C@@H]2CC[C@@H](CC(=O)N3CCC(Cc4ccccc4)CC3)O[C@@H]2CO)cc1,-15,1,111*,110*,37,-33,35*
Cc1ccccc1-c1ccc(C2[C@H]3CNC[C@@H]2N3C(=O)Nc2ccc(F)cc2)cc1 (stereo partly specified),2,59,·,·,·,·,·
O=C(C[C@H]1CC[C@H]2[C@@H](COC[C@H](O)CN2S(=O)(=O)c2ccccc2)O1)Nc1ccc(-c2ccccc2)cc1,-43,·,95,·,·,·,·
COc1ccccc1NC(=O)N1CCCCN2[C@H](CO)[C@H](c3ccc(-c4ccccc4)cc3)[C@H]2C1,-53,60,108*,108*,74,23,105*
C[C@@H]1CN([C@@H](C)CO)C(=O)c2cccc(NS(C)(=O)=O)c2O[C@H]1CN(C)Cc1ccc(C(F)(F)F)cc1,-23,2,47,·,·,·,·
C[C@H]1CCCCO[C@@H](CN(C)C(=O)Nc2ccc(C(F)(F)F)cc2)[C@@H](C)CN([C@@H](C)CO)C(=O)c2cc(NC(=O)CCC(F)(F)F)ccc2O1,-58,0,?,99*,110*,17,17
C[C@H]1CN([C@@H](C)CO)C(=O)c2cccc(NC(=O)C3CC3)c2O[C@@H]1CN(C)Cc1ccc(-c2ccccc2)cc1,-60,26,73,·,·,·,·
O=S(=O)(c1ccc(F)cc1)N1CCCCN2[C@@H](CO)[C@H](c3ccc(-c4ccccc4F)cc3)[C@@H]2C1,10,-2,106*,91,51,77*,100*
COc1ccc(NC(=O)Nc2ccc3c(c2)C(=O)N([C@@H](C)CO)C[C@@H](C)[C@@H](CN(C)C(=O)Nc2ccccc2)OCCCC[C@@H](C)O3)cc1,-50,3,45,·,·,·,·
Cc1ccc(S(=O)(=O)N(C)C[C@H]2Oc3c(NC(=O)c4ccncc4)cccc3C(=O)N([C@@H](C)CO)C[C@H]2C)cc1,-21,-9,75,·,·,·,·
C/C=C/c1ccc([C@@H]2[C@H](CO)N[C@H]2CN(CC)C(=O)c2ccccn2)cc1,-6,-7,21,·,·,·,·
COc1ccc(CN2[C@@H](CO)[C@@H]3c4ccccc4N(C(=O)c4ccccc4)C[C@@H]32)cc1,-8,-6,58,·,·,·,·
C[C@H]1CN([C@@H](C)CO)C(=O)c2cccc(NS(=O)(=O)c3ccc(Cl)cc3)c2O[C@H]1CN(C)Cc1ccc(C(=O)Nc2ccccc2N)cc1,-89*,0,104*,90,81,6,39*
C[C@@H]1CN([C@H](C)CO)C(=O)c2cc(NC(=O)C3CCCCC3)ccc2O[C@@H](C)CCCCO[C@H]1CN(C)S(=O)(=O)c1ccc(Cl)cc1,-83*,-6,102*,106*,62,17,70*
SMILES,Pf Dd2 growth,C diff HTS,T cruzi growth-1,T cruzi growth-2,T cruzi growth-3,NIH3T3 tox,NIH3T3 tox 2
COc1ccc(S(=O)(=O)N[C@H]2C=C[C@@H](CC(=O)N3CCC(Cc4ccccc4)CC3)O[C@H]2CO)cc1,-37,1,110*,59,31,10,70*
CC(C)NC(=O)N(C)C[C@@H]1Oc2ccc(NC(=O)CCN3CCOCC3)cc2C(=O)N([C@H](C)CO)C[C@@H]1C,20,1,2,·,·,·,·
O=C(c1ccc(F)cc1)N1CC(=O)N2[C@H](C1)[C@H](c1ccc(C3=CCCC3)cc1)[C@@H]2CO,14,-1,·,·,·,·,·
O=C(CC1CC1)Nc1ccc2c(c1)[C@H]1C[C@@H](CC(=O)N3CCCCC3)O[C@H](CO)[C@H]1O2,8,-2,104*,?,22,6,15
O=C(NC1CCCC1)N1CCCCN2[C@@H](CO)[C@H](c3ccc(-c4ccccc4)cc3)[C@@H]2C1,1,2,113*,95*,43,3,95*
C[C@H](CO)N1C[C@H](C)[C@H](CN(C)S(=O)(=O)c2ccc(F)cc2)Oc2ncc(C#Cc3ccccc3)cc2C1=O,-67,·,106*,?,77,7,28*
COc1ccc2c3c(n(C)c2c1)[C@@H](CO)N(C(=O)Cc1ccccc1)CC31CN(C(C)=O)C1,8,-4,·,·,·,·,·
C[C@H]1CN([C@@H](C)CO)C(=O)c2ccccc2-c2ccccc2CO[C@H]1CN(C)C(=O)Nc1cccc(F)c1,6,·,-2,·,·,·,·
Cc1ccccc1-c1ccc2c(c1)O[C@@H](CN(C)C(=O)c1ccccn1)[C@H](C)CN([C@@H](C)CO)S2(=O)=O,-2,-3,·,·,·,·,·
C[C@H]1CCCCO[C@@H](CN(C)Cc2ccncc2)[C@@H](C)CN([C@@H](C)CO)C(=O)c2cc(NC(=O)Nc3ccc(C(F)(F)F)cc3)ccc2O1,-63,-7,101*,97*,114*,-6,70*

# Screening data deposited in PubChem BioAssay by Broad Institute.
